According to PubChem BioAssay:
The source made the active and inactive calls. The rule behind the calls is not given here.

target: Pantothenate synthetase (Mycobacterium tuberculosis (strain ATCC 25618 / H37Rv)) (UniProt P9WIL5); test: Coupled enzyme confirmation of inhibitors against recombinant Mtb PanC (AID 375); conditions: coupled enzyme assay; at 10 µM, active compounds read high;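 note: 0% = full reaction with vehicle and 100% = no enzyme background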
Sequence (P9WIL5 whole entry, looked up): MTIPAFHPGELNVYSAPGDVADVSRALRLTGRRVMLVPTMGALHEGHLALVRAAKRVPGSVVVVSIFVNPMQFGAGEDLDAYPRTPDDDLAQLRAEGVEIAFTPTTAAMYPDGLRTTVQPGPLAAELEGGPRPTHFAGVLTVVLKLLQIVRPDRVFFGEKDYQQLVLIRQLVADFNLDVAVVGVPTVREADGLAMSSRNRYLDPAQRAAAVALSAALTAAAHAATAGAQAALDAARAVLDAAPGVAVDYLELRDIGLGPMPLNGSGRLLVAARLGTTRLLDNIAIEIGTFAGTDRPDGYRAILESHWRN

SMILES	inhibition
FC(F)(F)c1cccc(N2CCN(Cc3cccnc3)CC2)c1	4% (inactive)
Cc1ccc(N(CC(=O)NCC2CCCO2)S(C)(=O)=O)cc1Cl (stereo not drawn)	0% (inactive)
CCOc1ccc2[nH]c(=O)c(CN(CCOC)C(=O)N3CCOCC3)cc2c1	8% (inactive)
O=c1c2nnn(Cc3ccccc3)c2ncn1-c1ccccc1	0% (inactive)
CN1C(C(=O)Nc2ccccn2)=C(O)c2ccccc2S1(=O)=O	9% (inactive)
c1cn(CC2(Cn3ccnc3)COC2)cn1	1% (inactive)
CC1Cc2ccccc2N1Cc1cc(=O)n2ccsc2n1 (stereo not drawn)	0% (inactive)
CC(C)[N+]1(C)[C@@H]2CC[C@H]1CC(OC(=O)C(CO)c1ccccc1)C2 (stereo partly drawn)	0% (inactive)
COc1ccccc1CNC(=O)CCNC(=O)Cn1ccc2ccccc2c1=O	6% (inactive)
COCc1[nH]nc2c1C(C1C=CCCC1)C(C#N)=C(N)O2 (stereo not drawn)	0% (inactive)
COc1ccc(-c2ccc(-c3noc(-c4ccccc4OC)n3)c(OC)n2)cc1	0% (inactive)
O=C(CSc1nnc(-c2ccccc2)c(-c2ccccc2)n1)N1CCOCC1	0% (inactive)
Cc1nnc(C)c2c(C)n(-c3ccc(Br)cc3)c(C)c12	0% (inactive)
CC(Sc1nnnn1-c1ccccc1)C(=O)Nc1ccc(Cl)cn1 (stereo not drawn)	2% (inactive)
COc1ccc(C(=O)Cn2c(N3CCCCC3)nc3c2c(=O)n(C)c(=O)n3C)cc1OC	6% (inactive)
CC(CCC(=O)Nc1nncs1)C(=O)O (stereo not drawn)	1% (inactive)
CCc1n[nH]c2c1C(=O)CC(C)(C)C2	2% (inactive)
Cc1ccccc1NC(=O)c1c(F)c(F)c(F)c(F)c1F	0% (inactive)
